Compounds without any hit were thinned out: in the full panel of roughly 79,000, 15% have a hit. Activity calls are given as the source filed them. No stated cut-off is given here; in the data, active means growth inhibition above about 70%; inactive means the rest.
Assays:
[1] = NCI Yeast Anticancer Drug Screen. Data for the rad52 strain (AID 147);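 further: 0% = growth of vehicle-treated control cultures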; details: S. cerevisiae rad52 mutant growth inhibition, stronger effect = higher value
Method in brief: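 Inhibition of yeast growth, referenced to vehicle controls, was the measured output for a strain with defective DNA damage repair.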

[2] = NCI Yeast Anticancer Drug Screen. Data for the wt1 strain (AID 149);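 further: 0% = growth of vehicle-treated wt1 cultures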; details: S. cerevisiae wt1 strain (SPY 50644) growth inhibition, stronger effect = higher value
Method in brief: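 Using yeast strain wt1, compound-induced growth inhibition was determined against vehicle-treated cultures.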

[3] = NCI Yeast Anticancer Drug Screen. Data for the rad50EPP+ strain (AID 151);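 further: 0% = growth of vehicle-treated control cultures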; details: S. cerevisiae rad50 mutant strain, stronger effect = higher value
Method in brief: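 Genetically defined yeast (rad50EPP+, DNA damage repair alteration) is grown with compound, and inhibition of growth is expressed relative to vehicle-treated controls.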

[4] = NCI Yeast Anticancer Drug Screen. Data for the mgt1 strain (AID 153); details: S. cerevisiae mgt1 mutant growth inhibition, stronger effect = higher value
Method in brief: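 In the mgt1 strain, test compounds were added and growth inhibition was determined relative to vehicle-treated controls.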

[5] = NCI Yeast Anticancer Drug Screen. Data for the rad50 strain (AID 155);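 further: 0% = growth of vehicle-only cultures of the same strain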; details: S. cerevisiae rad50 strain growth inhibition, stronger effect = higher value
Method in brief: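 Relative growth inhibition (compound vs vehicle) was measured in yeast with a defined repair-gene alteration.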

[6] = NCI Yeast Anticancer Drug Screen. Data for the mec2-1 strain (AID 157); details: S. cerevisiae mec2-1 strain, stronger effect = higher value
Method in brief: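 Each compound was tested on mec2-1 yeast, a strain altered in DNA damage repair or cell cycle control. Growth inhibition is reported relative to vehicle.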

[7] = NCI Yeast Anticancer Drug Screen. Data for the rad14 strain (AID 159);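 further: 0% = growth of vehicle-treated control cultures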; details: S. cerevisiae rad14 strain growth inhibition, stronger effect = higher value
Method in brief: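 Screen for anticancer potential: a yeast strain altered in DNA damage repair is grown with compound, and reduced growth is quantified against vehicle controls.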

[8] = NCI Yeast Anticancer Drug Screen. Data for the sgs1 mgt1 strain (AID 161);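 further: 0% = growth of cultures given vehicle only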; details: S. cerevisiae sgs1 mgt1 strain, stronger effect = higher value
Method in brief: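 Mutant yeast exposed to compound; growth scored against vehicle-only wells.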

[9] = NCI Yeast Anticancer Drug Screen. Data for the CLN2oe strain (AID 163);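 further: 0% = growth of vehicle-only control cultures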; details: S. cerevisiae CLN2oe strain, stronger effect = higher value
Method in brief: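 First, the altered yeast strain was treated with each compound; second, its growth was measured; finally, inhibition was derived by comparison with vehicle controls.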

[10] = NCI Yeast Anticancer Drug Screen. Data for the cln2 rad14 strain (AID 165);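 further: 0% = growth equal to vehicle treated cultures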; details: S. cerevisiae cln2 rad14 strain, stronger effect = higher value
Method in brief: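 Test compounds were added to cln2 rad14 yeast cultures; inhibition of growth was then determined by comparison with vehicle treatment.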

[11] = NCI Yeast Anticancer Drug Screen. Data for the bub3 strain (AID 167); details: S. cerevisiae bub3 mutant strain, stronger effect = higher value
Method in brief: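 Screening used yeast with an engineered genetic alteration affecting cell cycle control. Compound-exposed cultures were compared with vehicle cultures, and reduced growth was taken as inhibition.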

[12] = NCI Yeast Anticancer Drug Screen. Data for the wt2 strain (AID 169);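 further: 0% = growth of vehicle-treated yeast cultures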; details: S. cerevisiae wt2 strain growth inhibition, stronger effect = higher value
Method in brief: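 The panel's yeast strains carry defined changes in DNA repair or cell cycle genes. Each strain is grown with compound, and growth loss is scored relative to vehicle.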

[13] = NCI Yeast Anticancer Drug Screen. Data for the mlh1 strain (AID 171);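 further: 0% = growth of vehicle-treated control cultures of the same strain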; details: S. cerevisiae mlh1 strain growth inhibition, stronger effect = higher value
Method in brief: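 Inhibition values reflect reduced yeast growth in the presence of compound, referenced to vehicle controls, using a strain chosen for its alteration in DNA repair or cell cycle control.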

[14] = NCI Yeast Anticancer Drug Screen. Data for the sgs1 strain (AID 173);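 further: 0% = growth of vehicle-only control cultures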; details: S. cerevisiae sgs1 mutant, stronger effect = higher value
Method in brief: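 Vehicle-treated cultures served as reference for growth inhibition of a yeast strain altered in DNA damage repair or cell cycle control after compound exposure.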

[15] = NCI Yeast Anticancer Drug Screen. Data for the mlh1 rad18 strain (AID 175); details: S. cerevisiae mlh1 rad18 strain growth inhibition, stronger effect = higher value
Method in brief: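 Inhibition values reflect reduced growth of mutant yeast versus vehicle-treated controls following compound exposure; the mutations affect DNA damage repair.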

[16] = NCI Yeast Anticancer Drug Screen. Data for the rad18 strain (AID 177); details: S. cerevisiae rad18 mutant growth inhibition, stronger effect = higher value
Method in brief: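 Steps: expose repair-mutant yeast to compound; measure growth; express as inhibition relative to vehicle control.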

[17] = at 5.0 µM (retest, dose inferred, filed as 0.5)
[18] = at 50.0 µM (retest, dose inferred, filed as 5.0)

Measured: growth inhibition

Oc1cccc2c(Cl)ccnc12
inactive: [1]; at 1.2 µM 42% | [2]; at 1.2 µM 47% | [2]; at 11.0 µM 38% | [4]; at 1.2 µM 41% | [5]; at 1.2 µM 43% | [6]; at 1.2 µM 39% | [6]; at 3.7 µM 63% | [7]; at 1.2 µM 37% | [8]; [17] -5% | [9]; at 1.2 µM 52% | [10]; [17] 43% | [11]; at 1.2 µM 32% | [11]; at 3.7 µM 54% | [12]; at 1.2 µM 38% | [13]; at 1.2 µM 27% | [14]; at 1.2 µM 36% | [16]; at 1.2 µM 33%
active: [1]; at 3.7 µM 99% | [1]; at 11.0 µM 99% | [1]; at 33.0 µM 95% | [1]; at 100.0 µM 98% | [2]; at 3.7 µM 98% | [2]; at 33.0 µM 97% | [2]; at 100.0 µM 99% | [3]; at 1.2 µM 83% | [3]; at 3.7 µM 102% | [3]; at 11.0 µM 81% | [3]; at 33.0 µM 97% | [3]; at 100.0 µM 97% | [4]; at 3.7 µM 99% | [4]; at 11.0 µM 98% | [4]; at 33.0 µM 95% | [4]; at 100.0 µM 98% | [5]; at 3.7 µM 100% | [5]; [17] 99% | [5]; at 11.0 µM 98% | [5]; at 33.0 µM 97% | [5]; [18] 99% | [5]; at 50.0 µM 91.5% | [5]; at 100.0 µM 97% | [6]; [17] 99% | [6]; at 11.0 µM 99% | [6]; at 33.0 µM 97% | [6]; [18] 99% | [6]; at 50.0 µM 93.2% | [6]; at 100.0 µM 99% | [7]; at 3.7 µM 99% | [7]; at 11.0 µM 99% | [7]; at 33.0 µM 96% | [7]; at 100.0 µM 98% | [8]; [18] 99% | [8]; at 50.0 µM 93.8% | [9]; at 3.7 µM 96% | [9]; at 11.0 µM 97% | [9]; at 33.0 µM 93% | [9]; at 100.0 µM 97% | [10]; [18] 99% | [10]; at 50.0 µM 91.8% | [11]; [17] 93% | [11]; at 11.0 µM 98% | [11]; at 33.0 µM 92% | [11]; [18] 100% | [11]; at 50.0 µM 92.8% | [11]; at 100.0 µM 97% | [12]; at 3.7 µM 97% | [12]; at 11.0 µM 98% | [12]; at 33.0 µM 97% | [12]; at 100.0 µM 98% | [13]; at 3.7 µM 99% | [13]; at 11.0 µM 98% | [13]; at 33.0 µM 97% | [13]; at 100.0 µM 99% | [14]; at 3.7 µM 99% | [14]; at 11.0 µM 99% | [14]; at 33.0 µM 96% | [14]; at 100.0 µM 98% | [15]; [17] 100% | [15]; [18] 99% | [15]; at 50.0 µM 91% | [16]; at 3.7 µM 98% | [16]; at 11.0 µM 97% | [16]; at 33.0 µM 92% | [16]; at 100.0 µM 97%

CN1CCc2ccccc2C1Cc1ccccc1NC(=O)c1sc2ccccc2c1Cl (stereo unspecified)
active: [1]; at 100.0 µM 93% | [2]; at 100.0 µM 88% | [3]; at 100.0 µM 83% | [4]; at 33.0 µM 95% | [4]; at 100.0 µM 93% | [5]; [18] 97% | [5]; at 50.0 µM 96.8% | [5]; at 100.0 µM 90% | [6]; at 50.0 µM 98% | [6]; at 100.0 µM 92% | [7]; at 33.0 µM 89% | [7]; at 100.0 µM 93% | [8]; [18] 99% | [8]; at 50.0 µM 99% | [9]; at 100.0 µM 93% | [10]; at 50.0 µM 77.3% | [11]; [18] 94% | [11]; at 50.0 µM 97.5% | [11]; at 100.0 µM 92% | [12]; at 33.0 µM 89% | [12]; at 100.0 µM 93% | [13]; at 33.0 µM 90% | [13]; at 100.0 µM 93% | [14]; at 33.0 µM 90% | [14]; at 100.0 µM 89% | [15]; [18] 93% | [15]; at 50.0 µM 98.2% | [16]; at 100.0 µM 90%
inactive: [1]; at 1.2 µM -35% | [1]; at 3.7 µM -38% | [1]; at 11.0 µM -15% | [1]; at 33.0 µM -8% | [2]; at 1.2 µM -23% | [2]; at 3.7 µM -22% | [2]; at 11.0 µM -13% | [2]; at 33.0 µM 22% | [3]; at 1.2 µM -21% | [3]; at 3.7 µM -9% | [3]; at 11.0 µM 19% | [3]; at 33.0 µM 68% | [4]; at 1.2 µM -19% | [4]; at 3.7 µM -24% | [4]; at 11.0 µM 19% | [5]; at 1.2 µM -33% | [5]; at 3.7 µM -36% | [5]; [17] 8% | [5]; at 11.0 µM -22% | [5]; at 33.0 µM 29% | [6]; at 1.2 µM -39% | [6]; at 3.7 µM -29% | [6]; [17] -7% | [6]; at 11.0 µM -2% | [6]; at 33.0 µM 36% | [6]; [18] 68% | [7]; at 1.2 µM -50% | [7]; at 3.7 µM -40% | [7]; at 11.0 µM -24% | [8]; [17] -7% | [9]; at 1.2 µM 14% | [9]; at 3.7 µM 7% | [9]; at 11.0 µM 14% | [9]; at 33.0 µM 62% | [10]; [17] -10% | [10]; [18] 60% | [11]; at 1.2 µM -54% | [11]; at 3.7 µM -22% | [11]; [17] 7% | [11]; at 11.0 µM -33% | [11]; at 33.0 µM 22% | [12]; at 1.2 µM -13% | [12]; at 3.7 µM -13% | [12]; at 11.0 µM -3% | [13]; at 1.2 µM -22% | [13]; at 3.7 µM -16% | [13]; at 11.0 µM 8% | [14]; at 1.2 µM -25% | [14]; at 3.7 µM -20% | [14]; at 11.0 µM 18% | [15]; [17] -8% | [16]; at 1.2 µM -38% | [16]; at 3.7 µM -23% | [16]; at 11.0 µM -16% | [16]; at 33.0 µM 26%
